Data as given in PMC4336329 (PLoS ONE, 2015).
About 14,000 (4.5%) of roughly 310,000 compounds showed an effect of 50% or more. The effect is printed as a negative number. The sample holds strong results, similar compounds and a random draw of the others, so the mix is not that of the screen.

The compounds below were run against human ether-à-go-go-related gene (hERG) potassium channel (human, UniProt Q12809) (assay: primary screen, population patch clamp on CHO cells stably expressing hERG; higher = less effect of the substance).
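Note: peak tail current of the secondary pulse compared with the same well before compound.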

human ether-à-go-go-related gene (hERG) potassium channel, sequence (Q12809 whole entry, looked up): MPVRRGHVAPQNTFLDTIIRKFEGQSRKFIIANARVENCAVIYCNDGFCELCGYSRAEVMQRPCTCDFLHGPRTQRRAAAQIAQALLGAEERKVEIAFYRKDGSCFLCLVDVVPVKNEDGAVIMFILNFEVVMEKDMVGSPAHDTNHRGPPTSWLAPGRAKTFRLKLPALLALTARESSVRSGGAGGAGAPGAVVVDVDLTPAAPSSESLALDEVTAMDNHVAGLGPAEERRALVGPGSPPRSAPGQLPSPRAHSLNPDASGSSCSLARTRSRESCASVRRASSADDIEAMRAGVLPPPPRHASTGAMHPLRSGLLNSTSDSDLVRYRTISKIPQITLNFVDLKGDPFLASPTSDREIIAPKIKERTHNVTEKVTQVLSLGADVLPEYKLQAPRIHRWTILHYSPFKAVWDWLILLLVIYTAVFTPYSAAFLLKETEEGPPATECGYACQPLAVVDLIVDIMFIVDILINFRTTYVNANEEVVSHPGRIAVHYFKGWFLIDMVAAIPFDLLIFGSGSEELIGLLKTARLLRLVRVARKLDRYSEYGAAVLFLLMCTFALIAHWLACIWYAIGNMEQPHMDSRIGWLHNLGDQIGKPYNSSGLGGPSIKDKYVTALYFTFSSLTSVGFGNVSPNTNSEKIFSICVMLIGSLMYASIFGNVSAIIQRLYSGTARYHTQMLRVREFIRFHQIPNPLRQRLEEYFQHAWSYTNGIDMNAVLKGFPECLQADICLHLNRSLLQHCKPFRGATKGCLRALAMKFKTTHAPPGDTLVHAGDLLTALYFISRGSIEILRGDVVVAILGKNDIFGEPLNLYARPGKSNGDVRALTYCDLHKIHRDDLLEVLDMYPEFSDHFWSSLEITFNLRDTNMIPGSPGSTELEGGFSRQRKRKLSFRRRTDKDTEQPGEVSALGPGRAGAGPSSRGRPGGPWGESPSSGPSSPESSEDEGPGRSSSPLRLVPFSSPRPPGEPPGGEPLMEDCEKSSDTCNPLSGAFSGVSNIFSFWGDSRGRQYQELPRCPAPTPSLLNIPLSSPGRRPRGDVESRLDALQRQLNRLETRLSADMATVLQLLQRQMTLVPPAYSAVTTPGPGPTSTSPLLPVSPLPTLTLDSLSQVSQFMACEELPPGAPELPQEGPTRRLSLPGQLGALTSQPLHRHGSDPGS

Going from `Cc1cc(C)n2nc(C(=O)N/N=C/c3ccccc3C)nc2n1` to `COc1ccccc1/C=N/Nc1nc(C)c(C(C)=O)s1`, the “hERG current change (%, negative = inhibition) at 10uM” value rises from 4.85% to 5%.

Going from `O=C1c2ccccc2NC2(CCCC2)N1N=C1CCCC1` to `O=C(Nc1ccc(CN2CCCCC2)cc1)Nc1ccccc1Cl`, the “hERG current change (%, negative = inhibition) at 10uM” value falls from -12.2% to -59%.

First: Cc1c(C(=O)Nc2cccc(S(=O)(=O)N3CCCC3)c2)oc2ccccc12
Second: COc1ccc(NS(=O)(=O)c2cccc(NC(=O)NC3CCCCC3)c2)cc1
The “hERG current change (%, negative = inhibition) at 10uM” value of the first is higher: 5.98% for the first, -4.21% for the second.

Going from `O=C(CCNS(=O)(=O)c1ccccc1)Nc1ccccc1` to `O=C(CCS(=O)(=O)c1ccccc1)Nc1ccc(Cl)cn1`, the “hERG current change (%, negative = inhibition) at 10uM” value falls from 17.8% to -3.42%.

Going from `CCc1ccc(NC(=O)C2CCN(S(=O)(=O)c3ccc4c(c3)NC(=O)C(C)S4)CC2)cc1` (stereo not shown) to `Cc1ccc(C(=O)Nc2ccc(CN3CCCCC3)cc2)c(C)c1`, the “hERG current change (%, negative = inhibition) at 10uM” value falls from 19.2% to -35.2%.

Going from `O=C(Oc1coc(CSc2nnc(NC(=O)c3cccs3)s2)cc1=O)c1ccccc1` to `CC(c1ccccc1)N1C(=O)c2ccc(C(=O)NCc3cccnc3)cc2C1=O` (stereo not shown), the “hERG current change (%, negative = inhibition) at 10uM” value falls from 7.37% to -18.4%.

First: CC(OC(=O)CC1CC2CCC1C2)C(=O)Nc1ccc(C(N)=O)cc1 (stereo not shown)
Second: O=C(CN1CCCC1)Nc1ccc(NC(=O)Nc2ccccc2Cl)cc1
The “hERG current change (%, negative = inhibition) at 10uM” value of the first is higher: -16% for the first, -21.5% for the second.

First: CCCCNC(=O)Nc1c(C(=O)OCC)[nH]c2ccccc12
Second: CCN(CC)C(=O)Cn1cc(C(=O)C(=O)NCCCn2ccnc2)c2ccccc21
The “hERG current change (%, negative = inhibition) at 10uM” value of the first is lower: 6.83% for the first, 27.8% for the second.

Going from `COc1cc2nc(/C=C/c3cc(OC)c(OC)c(OC)c3)sc2cc1SC` to `COc1cc(OC)c(OC)cc1CN1CCCC(C(=O)c2sccc2C)C1` (stereo not shown), the “hERG current change (%, negative = inhibition) at 10uM” value falls from 5.92% to -63.4%.

Going from `CO/N=C/CC(=O)Nc1ccc(F)cc1F` to `CN(CCc1ccccn1)C(=O)Nc1ccc(F)cc1`, the “hERG current change (%, negative = inhibition) at 10uM” value falls from 13.3% to 12.7%.

First: Cc1ccc(OCC(=O)Nc2ccc(CN3CCCCC3)cc2)c(C)c1
Second: O=C(COc1ccccc1)Nc1ccc(CN2CCCCC2)cc1
The “hERG current change (%, negative = inhibition) at 10uM” value of the first is lower: -69.4% for the first, -26.9% for the second.

Compared with `CCN1CCN(Cc2ccc(NC(=O)Nc3ccccc3Cl)cc2)CC1`, `CCN1CCN(CCNC(=O)c2cc(Cl)c(NC(=O)C3=C(C)OCCS3)cc2OC)CC1` is lower in “hERG current change (%, negative = inhibition) at 10uM” value: -22.8% for the first, -73.4% for the second.

Compared with `COc1ccc(C2CC(c3ccccc3)=NN2C(=O)CCC(=O)O)cc1` (stereo not shown), `COc1ccc(-c2cc(-c3n[nH]c(=S)n3-c3ccccc3Cl)[nH]n2)cc1` is higher in “hERG current change (%, negative = inhibition) at 10uM” value: 8.77% for the first, 13.5% for the second.

Compared with `O=C(COc1ccc(Cl)cc1)NCC(=O)N/N=C/c1cccs1`, `O=C(Nc1nc(-c2ccc(Cl)cc2)cs1)c1cccnc1` is lower in “hERG current change (%, negative = inhibition) at 10uM” value: 12% for the first, 5.68% for the second.

Going from `O=C(CN1C(=O)C2CCCCC2C1=O)Nc1nc(-c2ccc(F)cc2)cs1` (stereo not shown) to `COc1ccc(O)c(CN2CCCC(C(=O)c3sccc3C)C2)c1` (stereo not shown), the “hERG current change (%, negative = inhibition) at 10uM” value rises from 5.21% to 9.89%.

First: CC1(C)C(C#N)=C(N)Oc2c1c(=O)oc1ccccc21
Second: Nn1c(Cc2cccc3ccccc23)nnc1SC1CCOC1=O (stereo not shown)
The “hERG current change (%, negative = inhibition) at 10uM” value of the first is higher: 0.829% for the first, -0.158% for the second.

First: Cn1c(N)c(C(=O)CNC2CCCCC2)c(=O)n(C)c1=O
Second: Cc1cc(C(=O)N(C)C2CCCCC2)no1
The “hERG current change (%, negative = inhibition) at 10uM” value of the first is lower: 5.61% for the first, 11.7% for the second.

Compared with `Cc1ccc(-c2cc(C(=O)N/N=C/C=C/c3ccccc3)n[nH]2)o1`, `O=C(CCn1cnc2ccccc2c1=O)Nc1ccc2c(c1)OCCO2` is higher in “hERG current change (%, negative = inhibition) at 10uM” value: -7.76% for the first, 15.1% for the second.

Going from `Cc1ccc(C)c(N2CCN(c3ncccc3[N+](=O)[O-])CC2)c1` to `COc1cc(CN2CCCC(C(=O)c3ccc(SC)cc3)C2)cc(Cl)c1O` (stereo not shown), the “hERG current change (%, negative = inhibition) at 10uM” value falls from 2.42% to -72.8%.

Going from `COc1cc(NC(=O)C2=C(C)OCCS2)c(Cl)cc1C(=O)NCCN(C)C` to `CCCNC(=O)c1cc(Cl)c(NC(=O)C2=C(C)OCCS2)cc1OC`, the “hERG current change (%, negative = inhibition) at 10uM” value falls from -3.65% to -14.5%.

First: CCOCCCNC(=O)c1cc(Cl)c(NC(=O)C2=C(C)OCCS2)cc1OC
Second: CCN(CC)CCCNC(=O)c1cc(Cl)c(NC(=O)C2=C(C)OCCS2)cc1OC
The “hERG current change (%, negative = inhibition) at 10uM” value of the first is higher: -9.78% for the first, -61.5% for the second.

First: COc1cc(NC(=O)C2=C(C)OCCS2)c(Cl)cc1C(=O)NCCN1CCN(C)CC1
Second: COc1cc(CN2CCCC(C(=O)c3sccc3C)C2)cc(Cl)c1O (stereo not shown)
The “hERG current change (%, negative = inhibition) at 10uM” value of the first is higher: -47.1% for the first, -53.8% for the second.

Compared with `CCCN1C(=O)COc2ccc(C(=O)c3ccccc3C(=O)O)cc21`, `CC(Oc1ccccc1)C(=O)N1CCC2(CC1)Oc1ccc(F)cc1C(=O)C21CC(c2cccnc2)=NO1` (stereo not shown) is lower in “hERG current change (%, negative = inhibition) at 10uM” value: 17.7% for the first, -20.5% for the second.

First: O=C(NC(=S)N(Cc1ccccc1)Cc1ccccc1)C1CCCCC1
Second: CCc1ccc(CN2CCCC(C(=O)c3sccc3C)C2)o1 (stereo not shown)
The “hERG current change (%, negative = inhibition) at 10uM” value of the first is higher: 12.6% for the first, 2.99% for the second.

Compared with `COc1ccc(C(=O)N2CCN=C2SC)cc1`, `COc1ccc(OC)c(CN2CCCC(C(=O)c3sccc3C)C2)c1` (stereo not shown) is lower in “hERG current change (%, negative = inhibition) at 10uM” value: 1.04% for the first, -63.9% for the second.

First: O=S(=O)(Nc1cccnc1)c1cc(Cl)ccc1Cl
Second: CC(C)(C)S(=O)(=O)/C(C#N)=N/Nc1ccc(C#N)cc1
The “hERG current change (%, negative = inhibition) at 10uM” value of the first is lower: 9.51% for the first, 22.1% for the second.

First: CCOC(=O)C1CCCN(Cc2cc(OC)c(O)c(OC)c2)C1 (stereo not shown)
Second: COc1cc(CN2CCCC(C(=O)c3sccc3C)C2)cc(OC)c1O (stereo not shown)
The “hERG current change (%, negative = inhibition) at 10uM” value of the first is higher: -2.31% for the first, -47.8% for the second.

First: COCc1ccc(CN2CCCC(C(=O)c3sccc3C)C2)o1 (stereo not shown)
Second: Cc1ccc(CN2CCCC(C(=O)c3sccc3C)C2)o1 (stereo not shown)
The “hERG current change (%, negative = inhibition) at 10uM” value of the first is higher: 5.56% for the first, -11% for the second.

Going from `COc1cc(CN2CCCC(C(=O)c3ccc(C(C)(C)C)cc3)C2)cc(OC)c1O` (stereo not shown) to `CC(=O)O[C@H]1CC[C@@]2(C)[C@@H](CC[C@@H]3[C@@H]2CC[C@]2(C)[C@@H](C(C)(C)O)C[C@@H]32)C1`, the “hERG current change (%, negative = inhibition) at 10uM” value rises from -47.3% to 9.09%.
